For 20 molecules, binding signal results are on record in paper PMC12136788.

B1: chr12:98991669:98991670:+_ENSG00000075415_ENST00000552981|hu_mus|motif|central (ssRNA)
RNA: GGGAGUUCUACAGUCCGACGAUCGAAUCCAUUAAAUAUGCCUUUGUACUUCUGAGGGUCCACCUGCAUGCGGCACUUUACGGAGUCCAGGGGAACAACAGCAGUGUGUGUCAGCCCACAACUUAAGACCCCACCAAAGCCACACAACAGAGGAUUGAGCAUCA
B2: chr4:115894766:115894767:+_ENSMUSG00000028698_ENSMUST00000030464|mus_hu|mus_mus_mus_hu_True|1_98 (ssRNA)
RNA: GGGAGUUCUACAGUCCGACGAUCUUCCACACGGAAAGUACUUGGGGGUUUUCCAACGGCCAGUACCAGUCCGGCCAAACUACCCGAACAGGGUCCUCCCCCUCUCUCCUACAGAACACAACAAAAUGCCCCCGAACCCCGAACCAACAGAGGAUUGAGCAUCA
B3: chr2:69705335:69705336:+_ENSMUSG00000068882_ENSMUST00000090852|mus_mus|FALSE|FALSE (ssRNA)
RNA: GGGAGUUCUACAGUCCGACGAUCUUGGCCUUUAUCGUCUAGCCAUUCUUUUAUAUCAUCAAGGGUGGCGUCAGUUGGGAAACCUUUAAUAUAAACAGAUCUGUUUUUUACAUCAUUCUUAUACUCAUCCGUCACUUCAGGGAGCAACAGAGGAUUGAGCAUCA
B4: chr8:122087627:122087628:-_ENSMUSG00000034189_ENSMUST00000036049|mus_mus|FALSE|FALSE (ssRNA)
RNA: GGGAGUUCUACAGUCCGACGAUCGCAUUAAAGGCGUGAGCCCCCACGCCCAGCCUGAGGAACAUCUUGAAAGCCAAUACUAUAAUCAGUCACCUGUAAAAGGAAAACAGGUGACUUCUCAAAAAAAAAAAAAAAAGAAAGAAACAACAGAGGAUUGAGCAUCA
B5: chr8:122087627:122087628:-_ENSMUSG00000034189_ENSMUST00000036049|mus_mus|motif|central (ssRNA)
RNA: B4 RNA with U80G, A81G
B6: chr13:41369856:41369857:+_ENSMUSG00000091264_ENSMUST00000165561|mus_hu|FALSE|FALSE (ssRNA)
RNA: GGGAGUUCUACAGUCCGACGAUCGCACUUCAUUCUUGUACAAAGCAGGUAACACUAAACAGGAAGGUUGUUUAAUUCACAUCUCUUCUCCCUGGUAAACACUCAGCCCAGAGUUCAGUUGAGACAAACACGGAAACCUGGCAACAACAGAGGAUUGAGCAUCA
B7: chr1:23884524:23884525:-_ENSG00000117318_ENST00000374561|perfect_dup|FALSE|FALSE (ssRNA)
RNA: GGGAGUUCUACAGUCCGACGAUCUUUAAUAUACAUCGCAUUGUUACAGAAAGUCACCUUCCUGUAAAAAAGGUACAAAACCUAUAUACUCUAUUAUAGAGUUCAUAAAUCAGGGCAACAGAACCUUUCUCCAAGGAGACCAGACAACAGAGGAUUGAGCAUCA
B8: chr8:124405102:124405103:-_ENSMUSG00000040010_ENSMUST00000045557|mus_mus|motif|central (ssRNA)
RNA: GGGAGUUCUACAGUCCGACGAUCCCCAAAAAAACAAAAAGCCUCACAAAACAGCAGACCUCUGUACCCCCCCCCCAGUCGGAUGUAACAGGCUAGCCAUUAAUACAAUAGUAAAAGACAUUAUAACCACAGCACUAUCUCAGGCAACAGAGGAUUGAGCAUCA
B9: chr12:48362563:48362564:+_ENSG00000134291_ENST00000256686|hu_hu|hu_hu_hu_mus_False|98_108 (ssRNA)
RNA: GGGAGUUCUACAGUCCGACGAUCUCCGAAGGGUGAAUCAAGCCCCACUUGCGGGGGAAACUGUAAUCACUUUGUAUGGGGAAGGAAAAGAAACGCCAAAAACUUUCCAAAAAGCGGGGGUGGGGUGAGGCGGGAGGGGGAGGUCAACAGAGGAUUGAGCAUCA
B10: 107960272_107965159_2041_CDS_ENSG00000166266_ENST00000393094|human|control|control (ssRNA)
RNA: GGGAGUUCUACAGUCCGACGAUCUCUAGCAAGCUUGUUUACAUAAUCCGCUGGCAUACCAACUUCUCUUAGCCACUCUACCAUGUUUUCUUCAAUUUCACUAUCGGCAGAGAUGUCUAAUAUAAGACGUCGUGUCAAAUGAGCCAACAGAGGAUUGAGCAUCA
B11: chr1:95363480:95363481:-_ENSG00000117519_ENST00000538964|hu_mus|FALSE|FALSE (ssRNA)
RNA: GGGAGUUCUACAGUCCGACGAUCCGUGCCCUGGCUUCCGUUGUGAAUGACAGGUUCUGUGGGUGCGGCACAGUACUUGGGGUCAUAUACUUGCCGCCCAAGCCCAUACACGCUCAUUCCUUUCUGGGAAGCAACUUUGUUGGUCAACAGAGGAUUGAGCAUCA
B12: chr12:48362563:48362564:+_ENSG00000134291_ENST00000256686|hu_hu|hu_hu_hu_mus_False|58_98 (ssRNA)
RNA: GGGAGUUCUACAGUCCGACGAUCUCCGUCAAGCCCUUCAAGCCCCACUUGCGGGGGAAACUGUAAUCACUUUGUAUUUCUAAAAAAAAGAAACGCCAAAAACUUUCCAAAAAGCGGGGGUGGGGUGAGGCGGGAGGGGGAGGUCAACAGAGGAUUGAGCAUCA
B13: chr8:59070621:59070622:+_ENSMUSG00000038206_ENSMUST00000040218|mus_mus|FALSE|FALSE (ssRNA)
RNA: GGGAGUUCUACAGUCCGACGAUCAAACAUGAUGAGCAAAUUAAGAAAAGUUCUGUAAAAUUAGUUAGUUCUGAGAUUUCUAAACUAGAAAACAGUGAAACAAAAAAGGGGGGGUGCAGUCAAGCUGGAUUUUACACACAGGCUCAACAGAGGAUUGAGCAUCA
B14: chr8:59070621:59070622:+_ENSMUSG00000038206_ENSMUST00000040218|mus_mus|motif|central (ssRNA)
RNA: B13 RNA with U80G, A81G, U85G, A86G
B15: chr1:186721242:186721243:-_ENSMUSG00000026620_ENSMUST00000027929|mus_mus|FALSE|FALSE (ssRNA)
RNA: GGGAGUUCUACAGUCCGACGAUCAUAAUGAGUAUUAAAAAGAUGUGCCUUUUCUAGUGGCUUUACGUCGCAUACGUCACUAAUUAUGAAAGAAGGCAAAUGACCAGUUACAAAGCUCCACAUGACUGGAAUAAUGAUGUGGAACAACAGAGGAUUGAGCAUCA
B16: chr16:94690093:94690094:+_ENSMUSG00000040785_ENSMUST00000117648|mus_hu|mus_mus_mus_hu_True|8_88 (ssRNA)
RNA: GGGAGUUCUACAGUCCGACGAUCGGGCUGGGAUGACGGACACACAGAUCUUCCCAGAGGGGGAAAAAGUCUUAGUCGAUACUAAUUAAAAAGUGUUAAUGAUUUUUGAAAAUCAGAUUACAUCUAUUUGAAUCAUAAAGCAAACAACAGAGGAUUGAGCAUCA
B17: 60821080_60823165_1073_3pUTR_ENSMUSG00000021559_ENSMUST00000077453|mouse|control|control (ssRNA)
RNA: GGGAGUUCUACAGUCCGACGAUCUUCGACUAAGUGCUUGUUGGGUGUCUUUAGGCUUGAUCCAGGGGUGCUGCAAACUGUCCUGGAUUGUCAUCCUCUUCUUUGGAUCCUUGACCAGCAGUCUUCUGAUGAAAUCUUUGGCAACAACAGAGGAUUGAGCAUCA
B18: chr5:136386016:136386017:-_ENSMUSG00000051391_ENSMUST00000055808|mus_mus|motif|central (ssRNA)
RNA: GGGAGUUCUACAGUCCGACGAUCGGGGGUAUUUAACGGUUUCUGUUUUUGUGAUGGGCUGACCUUAAGGGUAAAGAAGAACGGAAAAAAAAAGUAUCCCCCGCAGCCCCCUCCCAAACACCCAUCAACCAAAACGGAACAGGGCAACAGAGGAUUGAGCAUCA
B19: chr1:169302553:169302554:-_ENSMUSG00000026688_ENSMUST00000028005|mus_mus|FALSE|FALSE (ssRNA)
RNA: GGGAGUUCUACAGUCCGACGAUCAUGCAGGCAGGAGCUUUAGGUAUGAGGCUGAUGCCAGAUAAGUUUUUAUUAUAUUAAAAAAAAAAAAAAAACCAGUGCAACUGGAAAUCAGGGUGAGUCGCUGGAGGUGAGUGAGAGUCGCAACAGAGGAUUGAGCAUCA
B20: 219445452_219447802_500_3pUTR_ENSG00000144580_ENST00000542068|human|control|control (ssRNA)
RNA: GGGAGUUCUACAGUCCGACGAUCCUGGAUGUGAUGCUACACAUUGCAGUAAUGCCAGAGCAUUGCAAACUCUGUUAGACUGGUGUGCUGUCAAGGUGGGUGGGUUGAUAGAUGGAUAAAUAUUUACAAUUUCCUGUAAAAGUGCAACAGAGGAUUGAGCAUCA

Residue numbers refer to the chain shown, from its start. Whole data set: some 24,000 sequences, median “enrichment r” near 0.99, cut for the highest 2% near 3.7. This is one part of a sample in which the highest values are shown more often than they occur.

This test has as its target T1, UNK ZnF1-3 (human, UniProt Q9C0B0 31-174).
T1 sequence: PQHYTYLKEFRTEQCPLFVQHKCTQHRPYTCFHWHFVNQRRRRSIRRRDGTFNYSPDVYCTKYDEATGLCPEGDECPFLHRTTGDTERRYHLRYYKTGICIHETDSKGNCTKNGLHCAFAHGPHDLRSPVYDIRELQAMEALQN
Kind of test: nsRBNS (natural sequence RNA bind-n-seq); RBNS binding buffer (assumed for nsRBNS): 25 mM Tris pH 7.5, 150 mM KCl, 3 mM MgCl2, 0.01% Triton X-100, 500 ug/ml BSA, 20 U/ml SUPERase-In, 4 C; UNK is unkempt and MSI1 is Musashi-1; names of the RNAs are library labels; protein concentration not given here; high values mean tight binding.
The molecule B1 had a binding signal of 1.12 enrichment R.
To B2 belongs 1.29 enrichment R; to B3, 1.08 enrichment R; to B4, 5.88 enrichment R.
To B5 belongs 4.56 enrichment R.
To B6 belongs 1.42 enrichment R.
The molecule B7 displayed a binding signal of 0.848 enrichment R.
In turn, B8 registered a binding signal of 2.38 enrichment R.
Consider B9, for which the binding signal is 1.98 enrichment R.
To B10 belongs 0.643 enrichment R; to B11, 0.529 enrichment R.
To B12 belongs 1.56 enrichment R.
To B13 belongs 7.52 enrichment R.
B14 showed a binding signal of 9.45 enrichment R.
To B15 belongs 0.52 enrichment R.
To B16 belongs 1.05 enrichment R; to B17, 0.466 enrichment R; to B18, 0.928 enrichment R.
To B19 belongs 7.4 enrichment R; to B20, 1.19 enrichment R.
